Data reported in PubChem BioAssay (NCATS).
Results filed as inconclusive are left out. Where a call stands in place of a potency, no number is given. Calls of active or inactive are those of the source. Unless noted, the call rests on the fitted dose curve; in most records, active means well fitted curve in the direction sought with a large enough effect; inconclusive means small, poorly fitted or top-dose-only effect, or another doubt; inactive means no such curve, though single readings can be large; an effect the other way counts as inactive or inconclusive.

Experiments:
[1] = target: Cytochrome P450 1A2 (Homo sapiens) (UniProt P05177); assay: p450-cyp1a2 (AID 410; calls by dose curve; further: potency means the concentration at half of the fitted maximal effect)
Cytochrome P450 1A2 (Homo sapiens), sequence (P05177 whole entry, looked up): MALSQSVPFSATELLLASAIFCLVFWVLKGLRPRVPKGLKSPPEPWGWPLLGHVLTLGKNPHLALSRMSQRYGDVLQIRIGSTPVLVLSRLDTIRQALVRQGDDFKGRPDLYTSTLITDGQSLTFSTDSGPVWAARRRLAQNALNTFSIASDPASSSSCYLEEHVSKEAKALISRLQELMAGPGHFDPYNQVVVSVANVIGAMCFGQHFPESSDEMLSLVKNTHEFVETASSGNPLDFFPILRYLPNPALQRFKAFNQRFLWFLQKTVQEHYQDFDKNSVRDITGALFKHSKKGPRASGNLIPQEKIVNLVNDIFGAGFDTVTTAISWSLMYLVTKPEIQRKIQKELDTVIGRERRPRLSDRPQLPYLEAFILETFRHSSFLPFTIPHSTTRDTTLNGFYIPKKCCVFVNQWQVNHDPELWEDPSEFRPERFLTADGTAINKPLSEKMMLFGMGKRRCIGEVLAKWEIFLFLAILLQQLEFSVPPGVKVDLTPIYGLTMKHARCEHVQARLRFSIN
Outline: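 O-Demethylation of luciferin 6' methyl ether by human CYP1A2 is monitored as luciferase luminescence. Substrate sits at Km (100uM); enzyme is 20nM. Values are scaled to 57 uM furafylline as maximal inhibition.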

[2] = target: Mitogen-activated protein kinase 10 (Mus musculus) (UniProt Q61831); assay: JNK3 AlphaScreen Assay (AID 530; active means well fitted curve in either direction with a large enough effect, not every such curve was filed as active;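 further: kinase came from lysate of stimulated human HepG2 cells; signal reports phosphorylation of biotinylated GST-cJun 1-79 at Ser73 with 10 µM ATP; series mostly up to about 57 µM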)
Outline: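 Activity was read by AlphaScreen after JNK3-containing HepG2 lysate (cytokine pre-activated) phosphorylated biotinylated GST-cJun with 10 uM ATP at room temperature. Phospho-Ser73 cJun antibody with Protein-A acceptor beads provided detection.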

[3] = target: Cytochrome P450 2C9 (Homo sapiens) (UniProt P11712); assay: qHTS Assay for Inhibitors and Substrates of Cytochrome P450 2C9 (AID 883); further: potency means the concentration at half of the fitted maximal effect; nearly all actives have a fitted effect of over 60% in size
Cytochrome P450 2C9 (Homo sapiens), sequence (P11712 whole entry, looked up): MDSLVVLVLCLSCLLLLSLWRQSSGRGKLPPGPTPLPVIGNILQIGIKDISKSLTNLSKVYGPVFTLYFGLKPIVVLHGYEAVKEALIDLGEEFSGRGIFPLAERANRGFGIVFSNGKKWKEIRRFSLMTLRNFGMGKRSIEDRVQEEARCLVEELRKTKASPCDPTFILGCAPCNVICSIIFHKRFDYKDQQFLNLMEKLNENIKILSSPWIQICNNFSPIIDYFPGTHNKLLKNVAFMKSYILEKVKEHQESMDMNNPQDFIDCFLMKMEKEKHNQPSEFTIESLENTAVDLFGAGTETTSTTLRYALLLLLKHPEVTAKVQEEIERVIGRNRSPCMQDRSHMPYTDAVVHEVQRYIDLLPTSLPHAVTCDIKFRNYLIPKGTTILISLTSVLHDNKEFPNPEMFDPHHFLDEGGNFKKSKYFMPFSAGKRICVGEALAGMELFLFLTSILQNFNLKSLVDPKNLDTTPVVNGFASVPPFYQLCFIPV
Outline: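 Human CYP2C9 (10nM) with Luciferin-H at 100uM (its KM) in 25mM KPO4; compound preincubated 10 min at 37C, then NADPH regeneration for 60 min at 37C. Luciferin read by luminescence after detection reagent; normalized to 57uM sulphaphenazole as full inhibition.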

[4] = target: Cytochrome P450 3A4 (Homo sapiens) (UniProt P08684); assay: qHTS Assay for Inhibitors and Substrates of Cytochrome P450 3A4 (AID 884); further: potency means the concentration at half of the fitted maximal effect; nearly all actives have a fitted effect of over 50% in size
Cytochrome P450 3A4 (Homo sapiens), sequence (P08684 whole entry, looked up): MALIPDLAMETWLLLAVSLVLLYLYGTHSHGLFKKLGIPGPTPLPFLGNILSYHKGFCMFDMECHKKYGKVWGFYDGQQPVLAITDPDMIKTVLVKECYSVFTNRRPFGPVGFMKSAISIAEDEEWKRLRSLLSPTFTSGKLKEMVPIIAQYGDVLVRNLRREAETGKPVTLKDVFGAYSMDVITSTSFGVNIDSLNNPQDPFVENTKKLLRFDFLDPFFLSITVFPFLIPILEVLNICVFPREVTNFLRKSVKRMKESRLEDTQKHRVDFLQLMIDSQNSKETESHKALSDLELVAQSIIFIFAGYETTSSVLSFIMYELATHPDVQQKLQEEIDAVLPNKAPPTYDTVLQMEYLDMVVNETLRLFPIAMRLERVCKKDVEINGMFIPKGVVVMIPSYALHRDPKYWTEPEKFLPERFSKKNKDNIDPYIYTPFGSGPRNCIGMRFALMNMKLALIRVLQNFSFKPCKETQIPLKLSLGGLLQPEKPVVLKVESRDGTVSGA
Outline: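 Luminescent readout of luciferin produced by CYP3A4 (20 nM) dealkylation of Luciferin-PPXE, 25 uM (its KM). NADPH-driven reaction ran 60 min at RT after 10 min compound preincubation; data scaled to 57 uM ketoconazole as 100% inhibition.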

[5] = target: Cytochrome P450 3A4 (Homo sapiens) (UniProt P08684); assay: qHTS Assay for Activators of Cytochrome P450 3A4 (AID 885); further: nearly all actives have a fitted effect of over 65% in size
Outline: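 Human CYP3A4 dealkylates Luciferin-PPXE to luciferin, which luciferase detection converts to light. Substrate was at its KM (25uM), buffer 200mM KPO4, reaction 60 min at RT.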

[6] = target: 3',5'-cyclic-AMP phosphodiesterase 4B (Homo sapiens) (UniProt Q07343); assay: qHTS Assay for Inhibitors of PDE-IV (AID 607; active means well fitted activation curve with a large enough effect in the main read-out, with a control signal flat, not every such curve was filed as active)
3',5'-cyclic-AMP phosphodiesterase 4B (Homo sapiens), sequence (Q07343 whole entry, looked up): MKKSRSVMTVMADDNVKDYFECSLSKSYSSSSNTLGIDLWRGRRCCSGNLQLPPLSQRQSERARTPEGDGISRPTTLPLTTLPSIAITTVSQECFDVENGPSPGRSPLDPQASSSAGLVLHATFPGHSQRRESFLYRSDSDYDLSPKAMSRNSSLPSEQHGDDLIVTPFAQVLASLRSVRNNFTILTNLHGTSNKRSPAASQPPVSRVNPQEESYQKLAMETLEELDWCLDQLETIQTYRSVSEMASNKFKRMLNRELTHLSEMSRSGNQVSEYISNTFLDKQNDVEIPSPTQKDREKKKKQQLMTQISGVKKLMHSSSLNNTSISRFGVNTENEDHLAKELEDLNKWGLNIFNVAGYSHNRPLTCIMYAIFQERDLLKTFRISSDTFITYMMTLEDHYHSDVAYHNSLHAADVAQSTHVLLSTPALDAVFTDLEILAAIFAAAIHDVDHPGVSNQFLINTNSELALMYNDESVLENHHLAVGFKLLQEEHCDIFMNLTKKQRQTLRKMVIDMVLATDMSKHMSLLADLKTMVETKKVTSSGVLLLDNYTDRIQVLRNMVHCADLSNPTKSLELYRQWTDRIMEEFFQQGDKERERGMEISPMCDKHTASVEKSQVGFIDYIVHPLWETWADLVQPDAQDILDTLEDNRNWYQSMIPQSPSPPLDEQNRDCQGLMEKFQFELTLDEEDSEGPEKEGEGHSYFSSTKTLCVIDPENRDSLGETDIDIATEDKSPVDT
Outline: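 HEK293 ACTOne cells with CNG channel (1000/well), endogenous PDE4; membrane potential dye, compounds up to 22.9 uM final. Fluorescence Ex 535/Em 590; RO 20-1724 (100 uM final) as reference.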

[7] = target: Cytochrome P450 2D6 (Homo sapiens) (UniProt P10635); assay: qHTS Assay for Inhibitors and Substrates of Cytochrome P450 2D6 (AID 891); further: potency means the concentration at half of the fitted maximal effect; nearly all actives have a fitted effect of over 60% in size
Cytochrome P450 2D6 (Homo sapiens), sequence (P10635 whole entry, looked up): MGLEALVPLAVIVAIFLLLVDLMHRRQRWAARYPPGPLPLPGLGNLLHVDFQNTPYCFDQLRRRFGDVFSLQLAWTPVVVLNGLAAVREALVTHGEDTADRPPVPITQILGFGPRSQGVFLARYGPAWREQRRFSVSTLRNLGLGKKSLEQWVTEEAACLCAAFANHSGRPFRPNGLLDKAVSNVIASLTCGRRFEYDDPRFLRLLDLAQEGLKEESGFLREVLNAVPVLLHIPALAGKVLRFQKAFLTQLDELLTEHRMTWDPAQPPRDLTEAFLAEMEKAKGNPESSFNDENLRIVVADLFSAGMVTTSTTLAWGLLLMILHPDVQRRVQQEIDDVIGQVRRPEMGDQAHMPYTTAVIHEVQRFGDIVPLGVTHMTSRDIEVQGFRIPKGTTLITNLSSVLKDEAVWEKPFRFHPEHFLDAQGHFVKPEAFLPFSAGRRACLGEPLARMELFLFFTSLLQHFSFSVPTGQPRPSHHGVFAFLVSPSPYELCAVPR
Outline: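 Luminescent read-out of luciferin formed by 5 nM human CYP2D6 demethylating 30 uM Luciferin-ME EGE (Km level) over 60 min at room temperature after NADPH regeneration addition. Data normalized to full inhibition by 1.43 uM quinidine.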

[8] = target: Cytochrome P450 2C19 (Homo sapiens) (UniProt P33261); assay: qHTS Assay for Inhibitors and Substrates of Cytochrome P450 2C19 (AID 899); further: nearly all actives have a fitted effect of over 60% in size; further: potency means the concentration at half of the fitted maximal effect
Cytochrome P450 2C19 (Homo sapiens), sequence (P33261 whole entry, looked up): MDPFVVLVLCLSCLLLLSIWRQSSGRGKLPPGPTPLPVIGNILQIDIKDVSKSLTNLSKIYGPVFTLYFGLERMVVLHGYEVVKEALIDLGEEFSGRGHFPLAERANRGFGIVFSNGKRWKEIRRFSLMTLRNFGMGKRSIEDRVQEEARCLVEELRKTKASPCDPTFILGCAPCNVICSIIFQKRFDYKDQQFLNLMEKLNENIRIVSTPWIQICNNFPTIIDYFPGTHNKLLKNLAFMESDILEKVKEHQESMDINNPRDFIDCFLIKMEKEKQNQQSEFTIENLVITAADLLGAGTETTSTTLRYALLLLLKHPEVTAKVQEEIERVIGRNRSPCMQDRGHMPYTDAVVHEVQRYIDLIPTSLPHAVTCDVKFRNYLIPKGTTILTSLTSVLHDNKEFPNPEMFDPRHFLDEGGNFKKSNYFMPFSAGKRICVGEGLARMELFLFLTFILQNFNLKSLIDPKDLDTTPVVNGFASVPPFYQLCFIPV
Outline: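 5 nM human CYP2C19 with 10uM Luciferin-H EGE (at KM) in 50mM KPO4, compound preincubated 10 min at 37C, then NADPH regeneration for 60 min at 37C. Luciferin read by luminescence after detection reagent; normalized to 57uM ketoconazole as full inhibition.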

Which results are given for `CCC/C=C(\CCC)C(NS(=O)(=O)c1cccc2cccnc12)c1ccc(-c2ccccc2)cc1` (centres undefined)?
Potency [1]: 0.794 µM (active); Potency [2]: inactive; Potency [3]: 2 µM (active); Potency [4]: 3.16 µM (active); Potency [5]: inactive

With `C/C(=C\C1CCCCC1)C(NC(=O)c1ccc(C(F)(F)F)cc1)c1ccc(-c2ccccc2)cc1` (centres undefined) as the molecule, how does the Potency [1] read?
The Potency was “inactive”.

And the Potency [2]?
The Potency was “inactive”.

What about the Potency [6] of the same molecule?
Its Potency is “inactive”.

And the Potency [5]?
Its Potency is “inactive”.

How did the Potency [1] turn out when `CC(=O)N[C@H](c1ccccc1)[C@@]1(C)C[C@@H]1[C@@H](C)C(=O)Nc1ccc2ccccc2c1` was run?
Its Potency is 15.8 µM (active).

What about the Potency [2] of the same molecule?
The Potency was “inactive”.

What about the Potency [6] of the same molecule?
Its Potency is “inactive”.

What about the Potency [5] of the same molecule?
The Potency was “inactive”.

And the Potency [7]?
Its Potency is 2 µM (active).

And the Potency [8]?
Its Potency is 5.01 µM (active).

How did the Potency [1] turn out when `c1ccc2c(c1)Cc1cc3cc4c(cc3nc1-2)OCO4` was run?
The Potency was 0.501 µM (active).

And the Potency [2]?
The Potency was “inactive”.

And the Potency [3]?
Its Potency is 3.98 µM (active).

What about the Potency [4] of the same molecule?
Its Potency is 1 µM (active).

What about the Potency [5] of the same molecule?
Its Potency is “inactive”.

And the Potency [7]?
Its Potency is 1.26 µM (active).

And the Potency [8]?
The Potency was 1.26 µM (active).

Which results are given for `C[C@H]1C2=C3C(CC[C@H]4C(OCc5ccc(F)cc5C(F)(F)F)OC[C@](C)([C@@H]34)N(C(=O)OC(C)(C)C)C2)C(CO)C1CO` (some centres undefined)?
Potency [1]: 15.8 µM (active); Potency [2]: inactive; Potency [6]: inactive; Potency [5]: inactive

Which results are given for `CCCCCC1=C2CNC(Cc3ccccc3)(C(=O)OC)C=C2C(C)C1=O` (centres undefined)?
Potency [1]: 15.8 µM (active); Potency [2]: inactive; Potency [6]: inactive; Potency [5]: inactive; Potency [8]: 6.31 µM (active)

Which Potency [1] does the source give for `COC(=O)C1CC1C(NC(=O)[C@H]1CCCCN1)c1ccccc1` (some centres undefined) here?
Its Potency is “inactive”.

And the Potency [2]?
Its Potency is “inactive”.

What about the Potency [6] of the same molecule?
The Potency was “inactive”.

And the Potency [5]?
The Potency was “inactive”.

What does the source list for `CC[C@@H]1OC(=O)[C@@H](C)[C@H](O[C@@H]2C[C@@](C)(OC)[C@@H](O)[C@H](C)O2)[C@H](C)[C@H](O[C@@H]2O[C@@H](C)C[C@@H](N(C)C)[C@H]2O)[C@@](C)(O)C[C@H](C)C(=O)[C@@H](C)[C@H](O)[C@@]1(C)O`?
Potency [1]: inactive; Potency [2]: inactive; Potency [6]: inactive; Potency [8]: inactive

What does the source list for `COC(=O)C1CC1C(NC(=O)[C@@H]1CCCN1)c1ccccc1` (some centres undefined)?
Potency [1]: 15.8 µM (active); Potency [2]: inactive; Potency [6]: inactive; Potency [5]: inactive

What does the source list for `CCCCCC1=C2CNC(C)(C(=O)OC)C=C2C(C)C1=O` (centres undefined)?
Potency [1]: 25.1 µM (active); Potency [2]: inactive; Potency [6]: inactive; Potency [5]: inactive

What does the source list for `CCC[C@@H]1C[C@@]1(CCC)C(NC(=O)c1ccco1)c1ccc(Cl)cc1` (some centres undefined)?
Potency [1]: 25.1 µM (active); Potency [2]: inactive; Potency [6]: inactive; Potency [5]: inactive; Potency [8]: 3.16 µM (active)

Which results are given for `COC(=O)[C@@H]1C[C@H]1[C@@H](NC(=O)c1cccnc1)c1ccccc1`?
Potency [1]: 12.6 µM (active); Potency [2]: inactive; Potency [6]: inactive; Potency [5]: inactive

What does the source list for `CCC[C@@H]1C[C@@]1(CCC)C(NS(=O)(=O)c1cccc2cccnc12)c1ccc(Cl)cc1` (some centres undefined)?
Potency [1]: inactive; Potency [2]: inactive; Potency [3]: 7.94 µM (active); Potency [4]: 0.794 µM (active); Potency [5]: inactive; Potency [8]: 3.16 µM (active)

What does the source list for `COC(=O)[C@H]1C[C@@H]1[C@H](NC(=O)OCc1ccccc1)c1ccccc1`?
Potency [1]: 0.126 µM (active); Potency [2]: inactive; Potency [6]: inactive; Potency [5]: inactive

What does the source list for `O=C(Cc1ccccc1I)Nc1ccccc1`?
Potency [1]: 12.6 µM (active); Potency [2]: inactive; Potency [6]: inactive; Potency [8]: 6.31 µM (active)

Which Potency [1] does the source give for `CCCC[C@@H]1C[C@H]1C(NC(=O)c1ccccc1)c1ccccc1C(F)(F)F` (some centres undefined) here?
Its Potency is 10 µM (active).

And the Potency [2]?
The Potency was “inactive”.

What about the Potency [3] of the same molecule?
Its Potency is 1.26 µM (active).

And the Potency [5]?
Its Potency is “inactive”.

What about the Potency [8] of the same molecule?
The Potency was 0.501 µM (active).

What does the source list for `COC(=O)[C@@]1(Cc2ccc(OC)cc2)[C@@H]2C(=CC(=O)[C@H]2CC(=O)C(=O)N2CCCC2)CN1C(=O)c1ccccc1`?
Potency [1]: inactive; Potency [2]: inactive; Potency [5]: inactive

How did the Potency [1] turn out when `CCCC[C@@H]1C[C@H]1C(NC(=O)Cc1ccccc1)c1ccc(Cl)cc1` (some centres undefined) was run?
Its Potency is 2.51 µM (active).

And the Potency [2]?
The Potency was “inactive”.

And the Potency [4]?
Its Potency is 2.51 µM (active).

What about the Potency [5] of the same molecule?
The Potency was “inactive”.

What about the Potency [8] of the same molecule?
Its Potency is 0.0501 µM (active).

For `COc1cc2nc3c(c([Si](C)(C)C(C)(C)C)c2cc1OC)Cn1c-3cccc1=O`, which Potency [1] is on record?
Its Potency is 5.01 µM (active).

What about the Potency [2] of the same molecule?
The Potency was “inactive”.

What about the Potency [4] of the same molecule?
Its Potency is 3.98 µM (active).

What about the Potency [5] of the same molecule?
Its Potency is “inactive”.

With `CCCC[C@@H]1C[C@H]1C(NC(=O)c1cccs1)c1ccccc1C(F)(F)F` (some centres undefined) as the molecule, how does the Potency [1] read?
The Potency was 6.31 µM (active).

And the Potency [2]?
Its Potency is “inactive”.

And the Potency [4]?
Its Potency is 3.16 µM (active).

And the Potency [5]?
Its Potency is “inactive”.

What about the Potency [8] of the same molecule?
The Potency was 0.631 µM (active).

Which Potency [1] does the source give for `CCCC[C@@H]1C[C@H]1C(NC(=O)c1cccs1)c1ccc(C(F)(F)F)cc1` (some centres undefined) here?
Its Potency is 2 µM (active).

And the Potency [2]?
Its Potency is “inactive”.

What about the Potency [3] of the same molecule?
The Potency was 1.58 µM (active).

And the Potency [5]?
Its Potency is “inactive”.

What about the Potency [8] of the same molecule?
The Potency was “inactive”.

`CCCC[C@@H]1C[C@H]1C(NC(=O)c1ccccc1)c1ccc(Cl)cc1` (some centres undefined) was tested. Which Potency [1] did it give?
The Potency was 1 µM (active).

What about the Potency [2] of the same molecule?
Its Potency is “inactive”.

And the Potency [4]?
The Potency was 3.98 µM (active).

What about the Potency [5] of the same molecule?
The Potency was “inactive”.

And the Potency [8]?
The Potency was 0.631 µM (active).

Which Potency [1] does the source give for `CC(C)(C)[Si](C)(C)c1c2c(nc3ccc(OCc4ccccc4)cc13)-c1cccc(=O)n1C2` here?
The Potency was 5.01 µM (active).

And the Potency [2]?
The Potency was “inactive”.

And the Potency [5]?
The Potency was “inactive”.

What does the source list for `CCC/C=C(\CCC)C(NC(=O)c1ccc(C(=O)OC)cc1)c1ccc(C(=O)OC)cc1` (centres undefined)?
Potency [1]: inactive; Potency [2]: inactive; Potency [3]: 2 µM (active); Potency [5]: inactive

What does the source list for `CC(C)(C)C(=O)NC(c1ccc(Cl)cc1)[C@]1(C)C[C@H]1C1CCCCC1` (some centres undefined)?
Potency [1]: inactive; Potency [2]: inactive; Potency [5]: inactive

With `COC(=O)[C@H](C)[C@@H]1C[C@@]1(C)[C@@H](NC(=O)OCc1ccccc1)c1ccccc1` as the molecule, how does the Potency [1] read?
Its Potency is 15.8 µM (active).

What about the Potency [2] of the same molecule?
Its Potency is “inactive”.

What about the Potency [3] of the same molecule?
Its Potency is 5.01 µM (active).

And the Potency [5]?
Its Potency is “inactive”.

What about the Potency [8] of the same molecule?
Its Potency is 0.316 µM (active).

How did the Potency [1] turn out when `CCCC[C@@H]1C[C@H]1C(NC(=O)c1ccco1)c1ccc(C(=O)OC)cc1` (some centres undefined) was run?
The Potency was 3.98 µM (active).

What about the Potency [2] of the same molecule?
The Potency was “inactive”.

What about the Potency [3] of the same molecule?
Its Potency is 0.794 µM (active).

What about the Potency [5] of the same molecule?
The Potency was “inactive”.

What does the source list for `c1ccc(-c2c3ccccc3nc3[nH]c4ccccc4c23)cc1`?
Potency [1]: 0.501 µM (active); Potency [2]: inactive; Potency [5]: inactive

Which Potency [1] does the source give for `CCCC[C@@H]1C[C@H]1C(NC(=O)c1ccccc1)c1ccccc1` (some centres undefined) here?
The Potency was 2.51 µM (active).

And the Potency [2]?
Its Potency is “inactive”.

What about the Potency [3] of the same molecule?
The Potency was 7.94 µM (active).

What about the Potency [5] of the same molecule?
Its Potency is “inactive”.

And the Potency [8]?
The Potency was 0.398 µM (active).
